PubChem BioAssay AID1259415 (National Center for Advancing Translational Sciences (NCATS), 2018)
Where “and” joins values, the source holds several entries; their conditions need not be identical. Equal values may be shown once. About 18,000 (4.4%) of roughly 410,000 compounds were called active. Roughly 7% stayed inconclusive and do not appear here. Rule as the data show it: active = activity change below about -60%; inconclusive = no clear call, values can overlap the other calls; inactive = above about -39%. The sample as a whole holds a higher share of actives than the screen did. Some compounds were tested as several samples or in several runs, with calls that do not always agree.

Test: qHTS Assay for inhibitors of the human cytomegalovirus (HCMV)
Settings: HFF cells, HCMV-luciferase reporter, 72 h; at 57.5 µM; stronger effect = lower value
Outline: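 HFF cells seeded 16 h at 37C, treated with compounds, infected with luciferase-reporter HCMV at MOI 1 PFU/cell; luciferase read at 72 h post infection, normalized to buffer-only and Salinomycin controls.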
% is scaled to controls: 0 for no effect and ±100 for the full control effect.

Row | Compound | activity change, negative = inhibition
1 | CCC(=O)c1cc(F)ccc1OCC(=O)Nc1ccc2c(c1)OCCO2 | -17.8% (inactive)
2 | CCOC(=O)CNC(=O)N1Cc2cc(N3CCCCC3)ccc2-n2nncc2C1 | -62.1% (active)
3 | CCn1c(CSc2nc(C)cc(C)n2)nnc1SCC(N)=O | -18.8% (inactive)
4 | COc1ccc(C2=NS(=O)(=O)N(C)C(C(=O)NC(C)c3ccccc3)=C2)cc1 (stereo unspecified) | -13.9% (inactive) and -20.9% (inactive)
5 | O=C(COC(=O)CN1C(=O)C2CCCCC2C1=O)Nc1ccc(F)c(F)c1F (stereo unspecified) | -3.46% (inactive)
6 | Cc1ccc2c(c1)C(O)(CC(=O)c1cccc(-n3cccc3)c1)C(=O)N2 (stereo unspecified) | -9.59% (inactive)
7 | CCc1nn(CC(=O)N2CCN(c3ccc(Cl)cc3)CC2)c(=O)c2cc3occc3n12 | -13.8% (inactive)
8 | CC(=O)/C(=N\Nc1ccc(Cl)cc1Cl)Sc1cccc2cccnc12 | -103% (active)
9 | CC[C@@H](C)[C@@H](C(=O)N1CCN(C(=O)OC(C)(C)C)CC1)n1cc(CCC(=O)O)nn1 | 14.7% (inactive)
10 | Cc1cccc(NC(=S)NCc2ccc3[nH]c4c(c3c2)CCCC4)c1 | -72.9% (active)
11 | COC(=O)c1ccc(NC(=O)c2cccc3c2C(=O)N(C2CCCCC2)C3)cc1 | 12.9% (inactive)
12 | Cc1cc(C)nc(S/C=C/C(=O)c2ccccc2)n1 | -90.7% (active)
13 | COc1ccc(C(=O)Nc2onc3c2CCCC3)cc1 | 1.09% (inactive)
14 | CC(C)Cn1c(=O)c2ccccc2n2c(-c3cccc(Cl)c3)nnc12 | 2.19% (inactive)
15 | Cc1cc(C(=O)COC(=O)c2cccs2)c(C)n1-c1c(C)n(C)n(-c2ccccc2)c1=O | -1.04% (inactive)
16 | COc1ccc2c(c1)C(NS(=O)(=O)OCC(Cl)(Cl)Cl)CCC2 (stereo unspecified) | -21% (inactive)
17 | Cc1nn(CC(=O)N2CCN(c3cccc(C(F)(F)F)c3)CC2)c(=O)c2cc3sccc3n12 | 2.88% (inactive)
18 | CCOC(=O)c1ccc(NC(=O)c2c(NCc3cccs3)sc3c2CCCC3)cc1 | -7.9% (inactive)
19 | COc1ccc(CNC(=O)c2ccc(NC(=O)N3CC4CCCN4c4ccccc43)cc2)cc1 (stereo unspecified) | -1.77% (inactive)

Row | Compound | activity change, negative = inhibition
20 | Cn1cncc1-c1cc2cnc(Nc3ccc(OC(F)(F)F)cc3)cc2[nH]1 | -21.4% (inactive)
21 | Cc1ccccc1N(C(=O)CNC(=O)c1cccs1)C(C(=O)NC1CCCC1)c1ccncc1 (stereo unspecified) | 62.4% (inactive)
22 | Cc1c(Cl)cccc1NC(=O)CCS(=O)(=O)c1ccc2c(c1)oc(=O)n2C | -4.78% (inactive)
23 | COc1ccc(C(=O)COC(=O)CN2C(=O)C3CC=CCC3C2=O)c(OC)c1 (stereo unspecified) | -5.28% (inactive)
24 | C=CCn1c(O)c(/C=N/N2CCOCC2)c(=O)[nH]c1=S | -8.35% (inactive)
25 | CCCCN(CC)CCCNC(=O)Cn1ncc2c([nH]c3ccc(C)cc32)c1=O | -8.89% (inactive)
26 | Cc1cc2ccccc2n1CCNC(=O)c1ccc(F)cc1 | 0.319% (inactive)
27 | C[C@H](CO)N1C[C@H](C)[C@H](CN(C)C(=O)c2ccncc2)OCc2ccccc2-c2c(n(C)c3ccccc23)C1=O | -0.378% (inactive)
28 | CCOc1ccccc1NC(=O)Cn1c(=O)n(Cc2ccco2)c(=O)c2sc3ccccc3c21 | 30.3% (inactive)
29 | O=C(NCc1ccccc1)C1=C[C@H](C2CC2)C[C@H](OCc2ccc(CO)cc2)O1 | 7.43% (inactive)
30 | COc1ccc(-c2nc(C)c(CCNC(=O)c3ccc(C(F)(F)F)cc3)s2)cc1OC | 14.8% (inactive)
31 | CCOC(=O)c1ccccc1NC(=O)c1nn(-c2ccc(OC)c(Cl)c2)c(=O)c2c1c1ccccc1n2C | 11.6% (inactive)
32 | O=C(NCc1ccccc1)c1ccc2c(c1)nc1n2CCCCC1 | 27.3% (inactive)
33 | O=C(COc1ccccc1)NCc1ccc2c(c1)CCN2C(=O)c1ccc(F)cc1 | -6.87% (inactive)
34 | COc1cc(C2OC(c3cc(OC)c(OC)c(OC)c3)C(C)C2C)cc(OC)c1OC (stereo unspecified) | 54.8% (inactive)
35 | CCOC(=O)c1c(NC(=O)c2cc(-c3ccc(Cl)cc3)on2)sc2c1CCCC2 | 3.67% (inactive)
36 | CCOC(=O)c1c(NC(=O)C2(C)Cc3ccccc3C(=O)O2)sc2c1CCCC2 (stereo unspecified) | -77.4% (active)
37 | COc1ccc(C(C(=O)NC2CCCCC2)N(C(=O)CCl)c2ccccc2Cl)cc1 (stereo unspecified) | -97.5% (active)
38 | COc1cc(OC)cc(C(=O)Nc2ccc3nc(Nc4cccc(C(F)(F)F)c4)cc(C)c3c2)c1 | -92.6% (active)

Row | Compound | activity change, negative = inhibition
39 | CCCc1cc(=O)[nH]c(SCC(=O)c2c(N)n(CC(C)C)c(=O)n(C)c2=O)n1 | -60.6% (active)
40 | Cc1c(CN2CCC(CO)(CCOc3ccccc3)CC2)[nH]c2ccc(Cl)cc12 | -92.5% (active)
41 | CC1CCCN(S(=O)(=O)c2ccc(C(=O)Nc3nnc(-c4ccncc4)o3)cc2)C1 (stereo unspecified) | -96.5% (active)
42 | CCOC(=O)c1cccc(NC(=O)c2cc(S(=O)(=O)N3CCCC(C)C3)cn2C)c1 (stereo unspecified) | -10.5% (inactive)
43 | Cc1coc(C)c1C(=O)CC1(O)C(=O)N(C)c2ccc(Cl)cc21 (stereo unspecified) | 0% (inactive)
44 | O=C(CCS(=O)(=O)c1cc(Br)cc2c1N(C(=O)C1CC1)CC2)Nc1ccc(C(F)(F)F)cc1 | 1.29% (inactive)
45 | CCN(CC)c1cc(NC2CCCCC2)c2c3c(onc13)-c1ccccc1C2=O | -25.5% (inactive)
46 | Cc1cc(Cl)c(S(=O)(=O)NCCC(=O)O)cc1OCC(N)=O | 8.87% (inactive)
47 | O=C(Cn1c[n+](CC(=O)c2ccc([N+](=O)[O-])cc2)cn1)c1ccc([N+](=O)[O-])cc1 | -34.4% (inactive) and -92.6% (active)
48 | CCOC(=O)c1cnc2c(C)cc(C)cc2c1Nc1ccc(N2CCOCC2)cc1 | 6.54% (inactive)
49 | COc1cccc(C(=O)NCC(=O)OCc2cc(=O)n3ccsc3n2)c1 | 8.23% (inactive)
50 | CCC1NC(=O)c2cccnc2-n2c1nc1ccc(C)cc1c2=O (stereo unspecified) | -2.47% (inactive)
51 | Cc1nn(-c2ccccc2)nc1C(=O)OCC(=O)N1CCCCC1C (stereo unspecified) | 37.5% (inactive)
52 | Cc1cccc(-n2ccnc2SCC(=O)Nc2cccc3ccccc23)c1C | -0.357% (inactive)
53 | C=Cc1ccc(Cn2c(C(=O)O)c(CNC3CCCC3)c3ccc(C)cc32)cc1 | -2.87% (inactive)
54 | CCC1CCCCN1S(=O)(=O)c1ccc(NC(=O)c2cc(=O)c3ccccc3o2)cc1 (stereo unspecified) | -21.4% (inactive)
55 | CCC1Oc2ccc(Cl)cc2N(CC(=O)O)C1=O (stereo unspecified) | -13.4% (inactive)
56 | O=C1COCc2cc(-c3cccc(F)c3)ccc2N1CCN1CCOCC1 | -29.7% (inactive)
